For 44 molecules, Potency and activity change, negative = inhibition results are on record in PubChem BioAssay (Tox21).

Results filed as inconclusive are left out. Values without a mark were called inactive. Calls of active or inactive are those of the source. Calls come from the whole dose curve; as a rule, active = well fitted curve in the direction sought with a large enough effect in the repeat runs; inconclusive = weak or mixed curves; inactive = no such curve, though single readings can be large; an effect the other way counts as inactive or inconclusive.

Test [1] addresses Cytochrome P450 2C19 (Homo sapiens) (UniProt P33261). In words: Cytochrome P450 Family 2 Subfamily C Member 19 (CYP2C19) small molecule antagonists: luciferase reporter qHTS assay (AID 1671197). For activity change, negative = inhibition: series mostly up to about 120 µM. Note: nearly all actives have a fitted effect of over 65% in size. Summed up:
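P450-Glo CYP2C19 screening system; proluciferin substrate; DMSO compound stocks; 10 min RT preincubation; NADPH regeneration, 1 h at 37C; luciferin detection reagent, 20 min RT; luminescence as RLU.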
On the technique in general: A reporter such as luciferase makes a cellular process visible.

The target in test [2] is Cytochrome P450 2C9 (Homo sapiens) (UniProt P11712). Kind of test: Cytochrome P450 Family 2 Subfamily C Member 9 (CYP2C9) small molecule antagonists: luciferase reporter qHTS assay (AID 1671198). For activity change, negative = inhibition: series mostly up to about 120 µM. Note: nearly all actives have a fitted effect of over 50% in size. Summed up: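 P450-Glo proluciferin substrate with CYP2C9 enzyme; 10 min RT preincubation, then NADPH regeneration 1 h at 37C; luciferin detection reagent 20 min RT, luminescence in relative luminescence units.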

Test [3] has as its target Cytochrome P450 1A2 (Homo sapiens) (UniProt P05177). Kind of test: Cytochrome P450 Family 1 Subfamily A Member 2 (CYP1A2) small molecule antagonists: luciferase reporter qHTS assay (AID 1671199). For activity change, negative = inhibition: series mostly up to about 120 µM. Note: nearly all actives have a fitted effect of over 50% in size. Summed up: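 Steps: enzyme-substrate mix dispensed; test compounds and furafylline control pinned in; 10 min room temperature; NADPH regeneration solution added, 1 h; reaction stopped with luciferin detection reagent; luminescence read after 20 min.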

The target in test [4] is Voltage-gated inwardly rectifying potassium channel KCNH2 (Homo sapiens) (UniProt Q12809). Kind of test: Human Ether-a-go-go-Related Gene (hERG) channel small molecule antagonists: fluorescence cell-based qHTS assay (AID 1671200).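 For activity change, negative = inhibition: hERG-expressing U2OS cells given a thallium stimulus after FluxOR II dye loading; series mostly up to about 77 µM.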 Note: nearly all actives have a fitted effect of over 50% in size. A digest of the protocol: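 Kinetic two-minute fluorescence traces, sampled at 1 s, were collected following thallium stimulus of U2OS cells (1000 per well) that had been cultured overnight at 37 C and loaded with FluxOR II.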
Background: The hERG channel carries a current that helps repolarise heart muscle cells.

Test [5] has as its target Cytochrome P450 3A4 (Homo sapiens) (UniProt P08684). In words: Cytochrome P450 Family 3 Subfamily A Member 4 (CYP3A4) small molecule antagonists: luciferase reporter qHTS assay (AID 1671201). For activity change, negative = inhibition: series mostly up to about 120 µM. Note: nearly all actives have a fitted effect of over 50% in size. Summed up:
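Proluciferin-to-luciferin conversion by CYP3A4, NADPH-regenerated, 1 h RT; luminescence read as RLU. Ketoconazole as control.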
% is set by controls: 0 for no effect and ±100 for the full control effect; potency is the fitted concentration of half-maximal effect.

Voltage-gated inwardly rectifying potassium channel KCNH2 (Homo sapiens), sequence (Q12809 whole entry, looked up): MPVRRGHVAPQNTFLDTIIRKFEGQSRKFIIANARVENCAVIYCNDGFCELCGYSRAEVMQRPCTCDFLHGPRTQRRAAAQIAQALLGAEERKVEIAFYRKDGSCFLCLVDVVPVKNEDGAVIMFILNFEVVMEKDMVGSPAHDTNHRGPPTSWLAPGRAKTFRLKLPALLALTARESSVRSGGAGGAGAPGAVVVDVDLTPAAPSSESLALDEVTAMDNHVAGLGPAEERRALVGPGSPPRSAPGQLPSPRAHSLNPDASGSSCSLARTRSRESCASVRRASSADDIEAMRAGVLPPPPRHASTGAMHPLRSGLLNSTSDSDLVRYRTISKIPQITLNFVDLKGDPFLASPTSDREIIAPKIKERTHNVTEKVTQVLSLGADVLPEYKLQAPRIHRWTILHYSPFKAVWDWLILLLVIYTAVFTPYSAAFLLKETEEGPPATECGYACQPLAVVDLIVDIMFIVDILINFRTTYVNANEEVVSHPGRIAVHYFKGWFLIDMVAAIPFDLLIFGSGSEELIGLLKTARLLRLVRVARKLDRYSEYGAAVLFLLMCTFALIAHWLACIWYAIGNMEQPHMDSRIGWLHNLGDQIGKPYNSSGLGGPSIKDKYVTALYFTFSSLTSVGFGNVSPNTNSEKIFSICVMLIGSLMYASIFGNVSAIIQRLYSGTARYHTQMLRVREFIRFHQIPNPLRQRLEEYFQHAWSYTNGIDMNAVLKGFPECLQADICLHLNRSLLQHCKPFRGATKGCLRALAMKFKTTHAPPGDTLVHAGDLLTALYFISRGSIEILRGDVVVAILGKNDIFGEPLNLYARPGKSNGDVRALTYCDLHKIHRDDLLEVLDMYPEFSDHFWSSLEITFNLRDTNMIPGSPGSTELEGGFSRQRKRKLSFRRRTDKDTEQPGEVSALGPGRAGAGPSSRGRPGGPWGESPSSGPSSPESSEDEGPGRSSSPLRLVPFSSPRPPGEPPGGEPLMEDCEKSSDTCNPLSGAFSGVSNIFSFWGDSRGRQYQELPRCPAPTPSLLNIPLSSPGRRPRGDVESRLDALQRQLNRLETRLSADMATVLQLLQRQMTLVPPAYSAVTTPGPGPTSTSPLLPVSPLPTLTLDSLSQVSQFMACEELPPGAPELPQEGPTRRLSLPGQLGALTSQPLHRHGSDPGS
Cytochrome P450 2C9 (Homo sapiens), sequence (P11712 whole entry, looked up): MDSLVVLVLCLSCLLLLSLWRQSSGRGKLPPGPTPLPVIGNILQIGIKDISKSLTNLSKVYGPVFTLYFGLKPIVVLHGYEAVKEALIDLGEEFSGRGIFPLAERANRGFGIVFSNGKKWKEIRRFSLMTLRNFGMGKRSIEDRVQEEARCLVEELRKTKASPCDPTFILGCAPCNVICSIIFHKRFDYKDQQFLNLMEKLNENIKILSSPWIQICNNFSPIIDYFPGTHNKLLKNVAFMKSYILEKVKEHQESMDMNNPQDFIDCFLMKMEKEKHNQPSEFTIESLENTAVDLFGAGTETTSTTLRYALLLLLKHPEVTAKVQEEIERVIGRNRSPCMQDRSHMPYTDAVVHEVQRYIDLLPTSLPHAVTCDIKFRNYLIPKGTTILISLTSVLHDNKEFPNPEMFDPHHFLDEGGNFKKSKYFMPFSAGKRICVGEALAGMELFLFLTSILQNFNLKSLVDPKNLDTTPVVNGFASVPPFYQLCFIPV
Cytochrome P450 2C19 (Homo sapiens), sequence (P33261 whole entry, looked up): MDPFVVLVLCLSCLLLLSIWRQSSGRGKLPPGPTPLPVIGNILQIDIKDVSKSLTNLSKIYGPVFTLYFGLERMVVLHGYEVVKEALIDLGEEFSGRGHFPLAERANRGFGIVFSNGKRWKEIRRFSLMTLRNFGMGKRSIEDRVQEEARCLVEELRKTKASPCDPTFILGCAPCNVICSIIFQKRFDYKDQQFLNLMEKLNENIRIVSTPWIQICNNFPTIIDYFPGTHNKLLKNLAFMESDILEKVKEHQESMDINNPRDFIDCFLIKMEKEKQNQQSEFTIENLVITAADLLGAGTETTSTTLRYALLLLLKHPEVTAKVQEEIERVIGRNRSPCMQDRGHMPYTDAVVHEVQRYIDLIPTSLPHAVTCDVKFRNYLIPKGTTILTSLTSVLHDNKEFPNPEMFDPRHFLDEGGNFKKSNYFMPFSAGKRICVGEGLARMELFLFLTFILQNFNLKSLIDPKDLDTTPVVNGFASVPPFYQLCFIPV
Cytochrome P450 1A2 (Homo sapiens), sequence (P05177 whole entry, looked up): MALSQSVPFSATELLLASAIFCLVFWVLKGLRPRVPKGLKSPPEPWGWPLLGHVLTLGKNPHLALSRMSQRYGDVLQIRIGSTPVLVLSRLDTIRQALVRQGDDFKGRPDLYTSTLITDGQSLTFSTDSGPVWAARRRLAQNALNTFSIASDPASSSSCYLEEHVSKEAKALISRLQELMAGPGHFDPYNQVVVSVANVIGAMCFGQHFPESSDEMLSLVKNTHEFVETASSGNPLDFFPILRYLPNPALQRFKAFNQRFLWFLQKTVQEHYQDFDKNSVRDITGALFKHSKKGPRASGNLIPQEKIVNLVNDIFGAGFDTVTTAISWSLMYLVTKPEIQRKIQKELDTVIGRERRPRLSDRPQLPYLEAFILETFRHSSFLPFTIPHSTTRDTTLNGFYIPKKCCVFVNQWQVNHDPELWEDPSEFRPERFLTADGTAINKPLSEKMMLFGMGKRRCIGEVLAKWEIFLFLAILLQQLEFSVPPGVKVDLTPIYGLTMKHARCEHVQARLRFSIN
Cytochrome P450 3A4 (Homo sapiens), sequence (P08684 whole entry, looked up): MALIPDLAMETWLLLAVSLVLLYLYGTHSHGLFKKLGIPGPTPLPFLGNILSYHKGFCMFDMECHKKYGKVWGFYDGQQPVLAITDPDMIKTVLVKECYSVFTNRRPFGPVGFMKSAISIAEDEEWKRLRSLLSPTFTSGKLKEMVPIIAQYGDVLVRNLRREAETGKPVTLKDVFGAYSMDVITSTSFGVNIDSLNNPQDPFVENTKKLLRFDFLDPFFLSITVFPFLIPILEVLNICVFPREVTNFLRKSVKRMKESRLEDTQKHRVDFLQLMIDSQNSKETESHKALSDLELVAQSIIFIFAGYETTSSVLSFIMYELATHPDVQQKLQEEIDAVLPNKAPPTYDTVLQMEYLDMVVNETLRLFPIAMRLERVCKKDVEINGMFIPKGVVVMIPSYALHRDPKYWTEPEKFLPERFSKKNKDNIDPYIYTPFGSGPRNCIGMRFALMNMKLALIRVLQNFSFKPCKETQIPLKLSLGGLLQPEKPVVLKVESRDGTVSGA

Consider `COc1ccccc1OC(=O)Oc1ccccc1OC`, for which the values for the Potency in test [1] and in test [3] were 9.77 µM (active) and 4.56 µM (active), respectively. For the same molecule, the Potency entry in test [2], in test [4] and in test [5] was “inactive” in each case.
Consider `NC(N)=N/N=C/c1c(Cl)cccc1Cl`, for which the Potency result in test [1], in test [2] and in test [4] was “inactive” in each case. Besides, the Potency in test [3] is 15.5 µM (active).
On to `C[C@@H](C1=C(CCN(C)C)Cc2ccccc21)c1ccccn1`, for which the Potency entry in test [1], in test [2], in test [3] and in test [5] was “inactive” in each case. For the same molecule, the Potency in test [4] is 19 µM (active).
As for `CC(C)c1ccccc1C(C)C`, the Potency was 39.9 µM (active) in test [1], 39.9 µM (active) in test [2], 35.6 µM (active) in test [3] and 22.5 µM (active) in test [5]. In test [4], the Potency entry is “inactive”.
`Oc1ccc(Sc2ccc(O)cc2)cc1`: the Potency in test [1] is 37.3 µM (active); in test [3], 41.9 µM (active); in test [5], 37.3 µM (active). Further, the Potency result in test [2] and in test [4] was “inactive” in each case.
As for `O=C(O)COC(=O)Cc1ccccc1Nc1c(Cl)cccc1Cl`, the Potency result in test [1], in test [3], in test [4] and in test [5] was “inactive” in each case. Further, in test [2], the Potency was 13.8 µM (active).
For `O=C(O)Cc1sc(-c2ccccc2)nc1-c1ccc(Cl)cc1`, the Potency result in test [1], in test [4] and in test [5] was “inactive” each time. In addition, the Potency in test [2] is 4.9 µM (active).
As for `CC(C(=O)O)c1ccc(-c2ccccc2)c(F)c1` (centres undefined), the Potency result in test [1] and in test [4] was “inactive” throughout. Moreover, in test [2], the Potency was 25.2 µM (active).
For the molecule `CN1CCN(C2=Nc3cc(Cl)ccc3Nc3ccccc32)CC1`, the Potency entry in test [1] and in test [3] was “inactive” throughout.
In the case of `C=CC(C)(CCC=C(C)C)OC(=O)c1ccccc1` (centres undefined), the Potency in test [1] is 15.9 µM (active); in test [2], 17.8 µM (active); in test [3], 39.9 µM (active); in test [5], 31.7 µM (active).
For the molecule `CC(C)(Oc1ccc(Cl)cc1)C(=O)OCCCOC(=O)C(C)(C)Oc1ccc(Cl)cc1`, the Potency was 3.47 µM (active) in test [1] and 5.49 µM (active) in test [2]. Besides, the Potency entry in test [5] was “inactive”.
Turning to `Cc1ccc(O)c([C@H](CCN(C(C)C)C(C)C)c2ccccc2)c1`, the Potency in test [1] is 24.5 µM (active). In addition, the Potency entry in test [3] is “inactive”.
Take `C1CCC2OC2C1` (centres undefined): the Potency result in test [1], in test [2] and in test [4] was “inactive” throughout.
As to `CCN(CC)C(C)=O`, the Potency result in test [1], in test [2], in test [4] and in test [5] was “inactive” each time.
Turning to `CC(C)(C)c1ccc(OCC2CO2)cc1` (centres undefined), the Potency in test [1] was 64.6 µM (active); in test [2] it was 72.4 µM (active). In addition, the Potency result in test [4] and in test [5] was “inactive” throughout.
As for `O=C(O)c1cccc(N(Cc2cccnc2)c2ccc(OC(F)F)c(OC(F)F)c2)c1`, the results for the Potency in test [1] and in test [2] were 35.6 µM (active) and 25.2 µM (active), respectively. Also, the Potency entry in test [4] and in test [5] was “inactive” each time.
Regarding `CCCCCOC(=O)c1ccc(O)cc1`, the results for the Potency in test [1] and in test [3] were 28.6 µM (active) and 2.55 µM (active), respectively.
For the molecule `Cc1cc(NC(=O)C(=O)O)cc(C)c1Oc1ccc(O)c2c1CCC2`, the Potency is 25.2 µM (active) in test [1] and 35.6 µM (active) in test [2]. Further, the Potency entry in test [4] and in test [5] was “inactive” each time.
As to `CC(C)c1cccc(C(C)C)c1NC(=O)NS(=O)(=O)c1cc(C(C)(C)O)co1`, the figures for the Potency in test [1] and in test [2] were 11.2 µM (active) and 35.6 µM (active), respectively. Also, the Potency entry in test [4] and in test [5] was “inactive” in each case.
Take `CCCCc1cc2ccccc2c(OCCN(C)C)n1`: the Potency result in test [1], in test [2] and in test [5] was “inactive” throughout. In addition, the Potency in test [3] is 0.436 µM (active); in test [4], 3.38 µM (active).
With `CC1=CCC(C(C)C)C=C1` (centres undefined), the Potency in test [1] was 79.6 µM (active); in test [2] it was 50.2 µM (active); in test [5], 25.2 µM (active). In addition, the Potency entry in test [4] is “inactive”.
As to `C=CC(=O)OCCOC(=O)CCC(=O)O`, the Potency entry in test [1], in test [2] and in test [4] was “inactive” each time. In test [5], the Potency was 31.7 µM (active).
For `CN1CCC(=C2c3ccccc3C=Cc3ccccc32)CC1`, in test [1], the Potency was 24.5 µM (active). Also, the Potency result in test [2], in test [3] and in test [5] was “inactive” each time.
As for `CCCCCCCCCCCCCCC1CO1` (centres undefined), the Potency result in test [1], in test [2], in test [4] and in test [5] was “inactive” in each case.
As for `CCCCOCCOCCOCCOCCO`, the Potency entry in test [1], in test [2], in test [4] and in test [5] was “inactive” in each case.
As to `O=[N+]([O-])c1cccc(Cl)c1Cl`, the Potency entry in test [1], in test [2], in test [4] and in test [5] was “inactive” each time.
Consider `CCOC(=O)C1=NN(c2ccccc2)C(=O)C1`, for which the Potency entry in test [1] and in test [4] was “inactive” each time. Also, the Potency in test [2] was 71 µM (active).
For `CCCCCCCCC(CO)CCCCCC` (centres undefined), the Potency in test [1] is 31.7 µM (active); in test [2], 25.2 µM (active). The Potency result in test [4] and in test [5] was “inactive” each time.
On to `CN1CCN(C2=Nc3ccccc3Sc3ccc(Cl)cc32)CC1`, for which the Potency in test [1] is 21.9 µM (active). The Potency result in test [3] was “inactive”.
Consider `CC(C)NCC(O)c1cc(O)cc(O)c1` (centres undefined), for which the Potency result in test [1], in test [2], in test [4] and in test [5] was “inactive” each time.
`CC[C@H](C)[C@@H](C(=O)O)n1sc2ccccc2c1=O`: the Potency result in test [1], in test [2], in test [4] and in test [5] was “inactive” each time. Besides, the Potency in test [3] was 25.2 µM (active).
`CCCCCCCCCC(=O)OCC`: the Potency in test [1] is 56.4 µM (active). In addition, the Potency result in test [2] and in test [4] was “inactive” throughout.
On to `NC(N)=NN=C(/C=C/c1ccc([N+](=O)[O-])o1)/C=C/c1ccc([N+](=O)[O-])o1`, for which the Potency in test [1] is 3.89 µM (active); in test [2] it was 24.5 µM (active); in test [4], 2.39 µM (active).
Take `C[Si](C)O[Si](C)(C)O[Si](C)(C)O[Si](C)C`: the Potency entry in test [1], in test [3] and in test [4] was “inactive” throughout.
For the molecule `COCCO`, the Potency entry in test [1], in test [2], in test [3], in test [4] and in test [5] was “inactive” throughout.
Consider `CC(=O)N(O)CCCCCNC(=O)CCC(=O)N(O)CCCCCNC(=O)CCC(=O)N(O)CCCCCN`, for which the Potency result in test [1], in test [2], in test [4] and in test [5] was “inactive” each time. The Potency in test [3] was 24.5 µM (active).
In the case of `N#CCc1cccc(C(F)(F)F)c1`, the Potency entry in test [1], in test [2], in test [4] and in test [5] was “inactive” throughout.
Turning to `O=C(C(=O)c1ccc(Br)cc1)c1ccc(Br)cc1`, the Potency in test [1] is 0.352 µM (active). Besides, the values for the activity change, negative = inhibition in test [2], in test [4] and in test [5] were -0.879% [at 23.6 µM], -1.71% [at 15.8 µM] and 4.73% [at 23.6 µM], respectively.
As for `COc1cc(C(C)(C)C)c(O)c(C(C)(C)C)c1`, the Potency in test [1] is 35.6 µM (active); in test [2] it was 22.4 µM (active); in test [3], 39.9 µM (active); in test [5], 35.6 µM (active).
As for `NCc1ccccc1`, the Potency result in test [1], in test [2], in test [4] and in test [5] was “inactive” in each case. The Potency in test [3] was 31.7 µM (active).
In the case of `Cn1c(N)nc2nc[nH]c2c1=O`, the Potency entry in test [1], in test [2] and in test [4] was “inactive” in each case.
For the molecule `CCN(CC)CCc1nc(-c2ccccc2)no1`, the Potency entry in test [1], in test [2], in test [4] and in test [5] was “inactive” each time.
Take `Cl/C(=C\n1cncn1)c1ccc(Cl)cc1Cl`: the Potency in test [1] is 1.38 µM (active); in test [3], 1.55 µM (active). Moreover, the Potency entry in test [4] is “inactive”.
`CC(C)(C)c1cc(CO)cc(C(C)(C)C)c1O`: the Potency in test [1] is 25.7 µM (active); in test [5], 36.3 µM (active). Also, the Potency result in test [3] and in test [4] was “inactive” each time.
